# KCNH2 3.1 inh: blocks the human KCNH2 3.1 channel isoform; activity change, % (tested at about 1.8 µM); U2OS KCNH2 3.1, thallium flux FluxOr; active compounds read low; actives 0.95% (n = 340,000); AID 720553;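 active = maximum activity change below -70%; inconclusive = maximum activity change from -70% to -50%; inactive = maximum activity change above -50%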;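 also: thallium influx rate constant from kinetic fluorescence after stimulation buffer; % is scaled to controls: 0 for no effect and ±100 for the full control effect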
#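 Measured as rate of thallium-driven FluxOr signal in transduced U2OS cells carrying the 3.1 channel, read kinetically for 2 min upon stimulation; values are rate constants scaled to DMSO control wells.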
# PTAP TSG101 blk: blocks PTAP/TSG101 interaction to inhibit HIV-1 budding; 340,000 tested, under 10 active; Q99816; Potency, µM (highest dose often 115 µM), for the others: at the top dose activity change, negative = inhibition, actives largely listed as inhibitors; Fluorescence polarization, FITC-PTAP peptide / Tsg101 binding; AID 493005; active = well fitted inhibition curve with a large enough effect in the main read-out, with a control signal flat, not every such curve was filed as active; inconclusive = small, poorly fitted or top-dose-only effect, or effect the other way, or a change in a side signal; inactive = no such curve, though single readings can be large or run the other way; also: potency is read from the fitted curve at half-maximal effect; % of control where 0% means no effect
#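 Steps: Tsg101 binding domain dispensed (10 uM final), compounds pinned in DMSO, FITC-labeled PTAP-motif peptide added (50 nM final); after 20 min binding at room temperature, polarization measured.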
# hERG WT inh: inhibitors of human wildtype KCNH2 potassium channel | Q12809 | U2OS, BacMam KCNH2, thallium flux FluxOr; active compounds read low | activity change, % at 1.84 µM | actives 0.37% (n = 340,000);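 active = maximum activity change below -70%; inconclusive = maximum activity change between -70% and -50%; inactive = maximum activity change above -50%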; also: % is scaled to controls: 0 for no effect and ±100 for the full control effect
#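 U2OS cells transduced with wild-type KCNH2 virus are loaded with FluxOr dye for 45 min, and thallium flux is measured in kinetic reads before and after stimulation buffer. Rate constants are normalized to DMSO controls.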
# Tb PFK block: inhibitors of T. brucei phosphofructokinase; actives 0.17% (n = 330,000); AID 485367; T. brucei PFK, ADP-Glo luminescence; Potency, µM (top dose mostly 57.5 µM), without a hit: top-dose activity, negative = inhibition, actives largely listed as inhibitors; O15648; active = well fitted inhibition curve with a large enough effect; inconclusive = small, poorly fitted or top-dose-only effect, or effect the other way;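 also: potency is read from the fitted curve at half-maximal effect; 0% = uninhibited 1x PFK enzyme wells and -100% = no-enzyme wells; nearly all actives have a fitted effect of over 60% in size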
#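 ADP-Glo luminescence quantified ADP after 45 min at room temperature, with 1.25 nM T. brucei PFK, 0.1 mM ATP and 0.5 mM fructose-6-phosphate in pH 8.0 TEA buffer. qHTS titrations up to 57 µM; curves classified by quality.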
# An asterisk follows results filed as active; u = inconclusive; x = not tested or not shown. In the library only some 1.2% were active in any assay of this set; here they are far more common.
SMILES,KCNH2 3.1 inh,PTAP TSG101 blk,hERG WT inh,Tb PFK block
O=C(NCCCN=C1NS(=O)(=O)c2ccccc21)c1ccc(Cl)cc1,-18.4,-6.9%,2.9,2.4%
CC(CCc1ccccc1)NC(=O)CCNS(=O)(=O)c1ccccc1 (stereo not drawn),20.6,-8.1%,3.1,-0.9%
Cc1nc(N2CCN(c3ccccn3)CC2)c2c(C)c(C(=O)Nc3ccc(F)cc3Cl)sc2n1,-87.8*,-3.3%,-33.2,-4.0%
CCc1ccc(-c2nc(CS(=O)CC(=O)NCCCN3CCC(C)CC3)c(C)o2)cc1 (stereo not drawn),-3.0,-1.3%,11.2,0.8%
CCc1ccc(Nc2ccc3nonc3c2[N+](=O)[O-])cc1,-158.8*,-3.8%,-134.2*,x
COc1cccc(CC2(CO)CCCN(C/C=C/c3ccccc3OC)C2)c1 (stereo not drawn),-86.2*,0.1%,-70.9*,1.2%
CCOC(=O)C1C(=O)N(O)CC1c1cccc(Oc2ccccc2)c1 (stereo not drawn),-74.7*,-1.7%,-1.9,-4.6%
O=C(C1CCCN1S(=O)(=O)c1cccc2nsnc12)N1CCN(c2ccc(F)cc2)CC1 (stereo not drawn),-73.6*,-4.5%,35.5,4.3%
COCCNC(=O)C(c1ccc(Cl)cc1)N(C(=O)Cn1nnc2ccccc21)c1cccnc1 (stereo not drawn),-10.1,2.6%,-6.2,-12.6%
O=[N+]([O-])c1cc(-c2n[nH]c(-c3ccccc3)n2)cc([N+](=O)[O-])c1,-78.0*,-4.0%,1.4,-1.2%
Cc1ccc(OCC(O)CN2CCN(CC(O)COc3ccc(C)cc3)CC2)cc1 (stereo not drawn),u,-0.9%,-9.2,-0.2%
COc1ccc(CNC(=O)[C@H](CCSC)NC(=O)N2CCn3c2nc2ccccc23)cc1,-13.8,-3.6%,14.8,0.0%
COc1ccc(-c2nc(CS(=O)(=O)CC(=O)NC3CCCCCC3)c(C)o2)cc1,-4.1,1.5%,-101.6*,-1.3%
CC(C)c1ccc(N(CC(=O)NC2CCCC2)C(=O)CCC(=O)Nc2nccs2)cc1,8.1,-1.4%,6.1,-0.5%
COC1=CC(=Cc2c(N)n3nc(CC(=O)N4CCCCC4)sc3nc2=O)C=C(OC)C1=O,9.6,39.0%,-70.5*,-0.9%
O=C(Nc1ccc(N2CCN(C(=O)c3ccc(Cl)cc3)CC2)cc1)c1ccc2c(c1)OCCO2,-78.8*,-9.5%,0.5,-1.4%
CC(C)CNC(=O)c1cccc(NC(=O)COc2cccc([N+](=O)[O-])c2)c1,x,-2.4%,6.0,-2.5%
CCOC(=O)c1c(NC(=O)c2cc3n(n2)C(C(F)(F)F)CC(c2cccs2)N3)sc(C)c1C (stereo not drawn),-78.3*,0.4%,-4.1,-3.3%
Cn1cnc(C(=O)NCc2ccc(CNC(=O)OC(C)(C)C)cc2)c1C(=O)NCc1ccc(CNC(=O)OC(C)(C)C)cc1,-114.6*,0.7%,-2.6,2.1%
Ic1ccc(N2CCN(Cc3c[nH]c4ncccc34)CC2)cc1,-79.3*,-4.0%,-19.4,-9.9%
COc1cc2c(cc1OC)[C@@H](NC(=O)CCc1ccccc1)[C@H](OCc1ccccc1)C2,-2.0,0.0%,-1.5,4.0%
NC(=O)C1CCN(C(=O)C2CC(=O)N(Cc3ccccc3)C2)CC1 (stereo not drawn),2.8,-0.3%,-5.5,1.2%
O=C(NCCc1csc(-c2cccnc2)n1)c1ccc(Br)o1,5.6,-3.4%,-71.1*,u
COCCN(C(=O)COC(=O)c1ccc(Br)o1)c1c(N)n(Cc2ccccc2)c(=O)[nH]c1=O,0.9,x,14.3,x
Cc1nc(NC(=O)CSc2nnc(C)n2CC2CCCO2)sc1C (stereo not drawn),15.1,-9.1%,-188.1*,11.2%
SMILES,KCNH2 3.1 inh,PTAP TSG101 blk,hERG WT inh,Tb PFK block
COc1ccc(C[C@H]2CN3C(=NC[C@@H]3Cc3ccc(O)cc3)N2C[C@H](C)NC(=O)c2ccc(C)c(Br)c2)cc1,-17.0,-4.6%,-163.5*,4.3%
CC(C)c1ccc(NC(=O)CN2CCN(c3ccccn3)CC2)cc1,0.9,-7.8%,-1.4,-6.9%
CCN(CC)CCN(C(=O)/C=C/c1cccs1)c1nc2ccc(Cl)cc2s1,-99.9*,-7.6%,-148.7*,-6.7%
CCc1noc(C)c1C(=O)NCCN1C(=O)S/C(=C\c2ccccc2F)C1=O,-76.6*,x,2.0,x
CC(C)Oc1ccc(S(=O)(=O)N2CCOCC2)cc1NC(=O)CSC(=S)N1CCCC1,0.5,x,-34.0,x
CC(=O)Nc1ccc(S(=O)(=O)Nc2ccccc2C(=O)N2CCCCC2)cc1,10.0,-5.1%,-22.3,0.6%
CN1CCC(N(C)C(=O)c2cc(S(=O)(=O)N(C)c3ccccc3)ccc2Cl)CC1,-14.4,0.1%,-2.8,1.6%
COC(=O)c1ccccc1-c1c2ccc(=N)cc-2oc2cc(N)ccc12,u,-106.1%,-118.0*,-4.6%
COc1ccc(Cn2nnnc2C(c2ccc(C)cc2)N2CCN(C3CCCC3)CC2)cc1 (stereo not drawn),-73.3*,-4.0%,16.5,5.2%
CCCNC(=O)c1onc(CSc2ccc(Cl)cc2)c1C(=O)NC(C)C,-24.8,-7.1%,9.9,-7.8%
COc1cccc(/C=N/NC(=O)c2nnn(-c3nonc3N)c2CN(C)C2CCCCC2)c1,-16.7,x,15.1,x
COc1ccc(OC)c(CN2CCN(CC(=O)Nc3ccccc3C(=O)NC3CC3)CC2)c1,-70.1*,-4.1%,-78.8*,2.1%
O=C(CSc1nnc(-c2ccco2)o1)N1CCCCC1,-27.7,2.9%,-15.3,3.7%
CCCN(CC(=O)Nc1cc(Cl)ccc1Cl)C(=O)c1ccccn1,9.3,-0.2%,2.1,-2.0%
O=C(Nc1cnccn1)c1ccc(F)cc1Cl,6.0,-5.8%,5.9,1.0%
Nc1cc(=O)[nH]c(SCC(=O)NCCC2=CCCCC2)n1,-10.8,0.1%,0.0,0.0%
CN(C)S(=O)(=O)Nc1cccc(Br)c1,-1.4,-2.6%,-126.3*,1.0%
Cc1ccc(-c2nc(NC(=O)c3nn(C)cc3[N+](=O)[O-])sc2C)cc1C,-82.5*,-2.7%,3.7,-0.8%
CN(c1ccccc1)S(=O)(=O)c1cccc(NC(=O)c2ccc(Cl)c([N+](=O)[O-])c2)c1,-10.5,-3.0%,-2.7,-9.3%
O=c1c(Cc2c(F)cccc2Cl)c(O)ccn1CCc1ccccn1,-92.4*,-6.4%,-4.4,-4.7%
C=CCn1c(SCc2c(Cl)cccc2Cl)nnc1-c1cccnc1,-120.3*,-5.8%,3.1,-0.8%
O=C(Cc1ccccc1)Nc1ccccc1N1CCN(c2ccccc2)CC1,-70.3*,-4.9%,0.0,-7.5%
COc1ccccc1NC(=O)Nc1nnc(CC(=O)Nc2ccccc2C)s1,-2.7,-0.6%,-3.9,-8.1%
c1nc(NCC2(N3CCOCC3)CCCCC2)c2ccsc2n1,-5.0,-4.9%,7.5,-3.6%
COc1ccc(C(=O)N2CCc3[nH]nc(-c4ccccc4)c3C2)cc1,-5.9,-1.3%,-1.3,-0.3%
Nc1c(C(=O)Nc2cccc(F)c2)nnn1-c1ccc2c(c1)OCCO2,15.5,-0.1%,-1.7,-10.5%
